Only some compounds are listed: those with a hit (about 21% of all), similar ones and a draw of the others.
VP16 counter: Gal4-VP16 reporter inhibition counter-screen | Drosophila S2 Gal4-VP16 UAS-luciferase, luminescence, 20 h | Potency, µM (titrated, usually from 53.6 µM), for the others: at the top dose activity, negative = inhibition, most hits filed as inhibitors | hit rate 3.5% among 310,000;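 note: Gal4-VP16 expression switched on by copper sulfate through the metallothionein promoter; potency is the fitted concentration of half-maximal effect; nearly all actives have a fitted effect of over 50% in size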
RORg inh: blocks mouse ROR gamma transcriptional activity | P51450 | Drosophila S2 Gal4-RORgamma UAS-luciferase reporter, 20 h | Potency, µM (titrated, usually from 53.6 µM), without a hit: top-dose activity change, negative = inhibition, actives largely listed as inhibitors | hit rate 5.4% among 310,000 | AID 2551; note: potency is the fitted concentration of half-maximal effect; nearly all actives have a fitted effect of over 60% in size
Target sequence (P51450 whole entry, looked up, the tested form may be a part): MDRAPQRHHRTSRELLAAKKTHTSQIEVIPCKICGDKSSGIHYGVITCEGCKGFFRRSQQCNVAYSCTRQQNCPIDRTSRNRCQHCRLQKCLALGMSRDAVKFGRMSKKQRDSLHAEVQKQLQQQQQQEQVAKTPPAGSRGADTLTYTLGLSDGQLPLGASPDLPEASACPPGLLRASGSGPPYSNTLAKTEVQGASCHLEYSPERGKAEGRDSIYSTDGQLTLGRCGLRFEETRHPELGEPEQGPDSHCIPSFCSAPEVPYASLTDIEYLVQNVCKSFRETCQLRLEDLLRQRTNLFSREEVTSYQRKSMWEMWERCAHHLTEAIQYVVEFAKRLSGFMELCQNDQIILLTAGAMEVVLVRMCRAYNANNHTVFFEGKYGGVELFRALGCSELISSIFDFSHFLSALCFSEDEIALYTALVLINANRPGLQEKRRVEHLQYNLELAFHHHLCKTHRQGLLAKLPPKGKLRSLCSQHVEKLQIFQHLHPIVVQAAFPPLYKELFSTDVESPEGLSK
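Read-out: Photinus luciferase luminescence; inhibitors lower reporter signal. Insect Schneider cells with Gal4-ROR gamma fusion under metallothionein promoter, UAS reporter; 700 uM final copper sulfate induction, 20 hr, ambient temperature.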
DT40 TDP1 no CPT: qHTS for Inhibitors of human tyrosyl-DNA phosphodiesterase 1 (TDP1): qHTS in cells in absence of CPT; DT40 Tdp1-/- hTDP1 cells, no CPT, ATP luminescence, 48 h; Potency, µM (doses to about 46.2 µM), for inactives: at the top dose activity change, negative = growth inhibition, hits mostly inhibitors; hit rate 15% among 420,000; AID 686978, 2013; note: potency is the fitted concentration of half-maximal effect; nearly all actives have a fitted effect of over 55% in size
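Readout: luminescence from CellTiter-Glo after 30 min in the dark at RT. Cells: DT40 Tdp1-/- with stable hTDP1, 400/well. Exposure: compounds alone, ≥48 hr, 37 °C.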
DT40 TDP1 CPT: growth inhibition of DT40 Tdp1-/-;hTDP1 cells with camptothecin (screen for TDP1 inhibitors). chicken DT40 Tdp1-/-;hTDP1 cells + 20 nM CPT, ATP luminescence, 48 h. Potency, µM (highest dose often 46.2 µM), inactives show top-dose activity change, negative = growth inhibition, most hits filed as inhibitors. hit rate 12% among 420,000. AID 686979; note: potency is the fitted concentration of half-maximal effect; nearly all actives have a fitted effect of over 55% in size
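Chicken DT40 Tdp1-/- cells complemented with human TDP1, 400 cells/well, exposed to compounds plus 20 nM camptothecin for at least 48 h at 37 C; viability read as ATP content by CellTiter-Glo luminescence.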
IL1B secr inh: blocks inflammasome-driven IL-1 beta release | THP-1 LPS/ATP IL-1B secretion, AlphaLISA, 16 h; active compounds read low | activity change, % at 57.5 µM | hit rate 4.7% among 360,000; in the data active = activity change below about -50%; inconclusive = mostly about -30% to -49%
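Secreted IL-1B measured by AlphaLISA bead assay after 16 h compound exposure of THP-1 cells; compounds (final up to 57.5 uM) added 1 h before LPS (250 ng/mL) and ATP (1.25 mM) stimulation; lower signal means less secretion.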
ELG1 DNA repair: blocks ELG1-dependent DNA repair in HEK293T cells; HEK293T ELG1-luciferase reporter, luminescence, 16 h; DNA damage induced by 5-fluorouridine; Potency, µM (doses to about 46.1 µM), without a hit: top-dose activity change, negative = inhibition, hits mostly inhibitors; hit rate 2.3% among 330,000; note: potency is the fitted concentration of half-maximal effect; nearly all actives have a fitted effect of over 55% in size
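Luminescence from the luciferase reporter, measured 30 min after ONE-Glo reagent at room temperature, was the read-out. Beforehand, 2,000 cells per well were exposed for 16 hr at 37 °C to 5-fluorouridine together with compound or vehicle.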
Active calls of the source: *; u = inconclusive; x = not tested or not shown; ! = not active in a repeat; [ ] = another dose, or the depositor's remark. Unless noted, calls come from the whole dose curve; as a rule, active = well fitted curve in the direction sought with a large enough effect; inconclusive = small, poorly fitted or top-dose-only effect, or another doubt; inactive = no such curve, though single readings can be large; an effect the other way counts as inactive or inconclusive. % is set by controls: 0 for no effect and ±100 for the full control effect.

SMILES	VP16 counter	RORg inh	DT40 TDP1 no CPT	DT40 TDP1 CPT	IL1B secr inh	ELG1 DNA repair
NS(=O)(=O)c1ccc(N/N=C2/CCCCC2C2CCCCC2)c([N+](=O)[O-])c1 (stereo not drawn)	u	18%	10µM*	21µM*	-112*	u
COc1ccc(CCN2CC(C(=O)Nc3cc(F)ccc3F)CC2=O)cc1OC (stereo not drawn)	x	x	3%	5%	22	1%
O=C1c2ccccc2C(Nc2ccc(Cl)cn2)N1c1cccnc1 (stereo not drawn)	-2%	23%	-26%	3%	20	2%
Cc1cc(C)cc(NC(=O)Cn2c(=O)n(Cc3ccco3)c(=O)c3oc4ccccc4c32)c1	x	x	-34%	u	x	x
O=C1c2oc3ccc(F)cc3c(=O)c2C(c2cccc([N+](=O)[O-])c2)N1CCCN1CCOCC1 (stereo not drawn)	x	x	-18%	-8%	x	x
Cc1ccc(NC(=O)CC2S/C(=N/N=C/c3c[nH]c4ccccc34)NC2=O)cc1 (stereo not drawn)	-3%	-12%	-10%	-2%	12	13%
CN1CCC(N(C)C(=O)c2cccc(S(=O)(=O)N3CCOCC3)c2)CC1	x	x	-12%	0%	15	u
CC(C)OCCCNc1ncnc2c1nc1n2CCCC1	-3%	3%	-3%	-23%	22	u
COc1ccccc1/C=C/C(=O)N1CCc2cc(OC)c(OC)cc2C1C (stereo not drawn)	-4%	17%	u	u	-70*	-23%
COC(=O)c1ccc(/C=C2/SC(=S)N(CCC(=O)NCCCN3CCOCC3)C2=O)cc1	6%	8%	u	u	-57*	-12%
COc1ccc(C(=O)c2ccc(Cl)cc2)c(OC)c1OC	x	x	u	-2%	6	x
CCc1nc2ccc(C(=O)N(C)CCCN(C)C)cn2c1N(C)Cc1cc2ccccc2s1	x	x	21µM*	u	-9	x
Cn1cnc(S(=O)(=O)N2CCC(C(=O)Nc3ccc(Cl)c(C(F)(F)F)c3)CC2)c1	x	x	13µM*	16µM*	x	x
CC[C@]12c3[nH]c4cc(-c5ccco5)ccc4c3CCN1C(=O)[C@@H](CC(=O)NCCCOC)C[C@@H]2C(=O)N1CCN(C(=O)C2CC2)CC1	x	x	u	u	-1	-3%
CCCc1c(-c2cccc(Cl)c2)ncn1Cc1ccccc1OC	x	x	9.2µM*	5.8µM*	u	x
CCOc1ccc(OCC)c(NC(=O)CCCN2C(=S)NC(C)(C)CC2C)c1 (stereo not drawn)	6.3µM*	6.3µM*	16µM*	16µM*	-10	-15%
CC(=O)Nc1ccc(SCC(=O)Nc2ccccc2-c2ccccc2)cc1	-7%	12%	23µM*	u	25	-19%
O=C(NC(=S)Nc1ccccc1N1CCCCC1)c1ccc(-c2cccc([N+](=O)[O-])c2)o1	2.2µM*	0.5µM*	23µM*	u	-11	u
CC(C)n1nnnc1C1c2ccccc2C(=O)N1CCOc1ccccc1 (stereo not drawn)	x	x	u	-5%	28	x
CCN(Cc1ccccc1)C(=O)Cn1c(=O)n(-c2ccc(Cl)cc2)c(=O)c2c(C)c(C)sc21	x	x	18µM*	3.7µM*	x	x
CCN(CC)CCNC(=O)CCc1c(C)nc2c(c(C)nn2-c2ccc(C)cc2)c1C	u	u	13µM*	21µM*	0	0%
CCN(CC)C(=O)Cn1c(=O)n(CCC(=O)Nc2ccc(F)cc2)c(=O)c2sccc21	7%	13%	4%	-11%	9	13%
O=c1c2ccccc2n2c(-c3ccc(Cl)cc3)nnc2n1CCc1ccccc1	x	x	18µM*	u	x	x
COc1ccc(C2=Nn3c(nnc3-c3ccc(OC)c(OC)c3)SC2)cc1OC	-8%	-27%	x	x	x	x
O=C(c1ccc2c(c1)N(Cc1ccccc1)C(=O)c1ccccc1S2=O)N1CCC(Cc2ccccc2)CC1 (stereo not drawn)	x	x	6.5µM*	6.5µM*	x	x
SMILES	VP16 counter	RORg inh	DT40 TDP1 no CPT	DT40 TDP1 CPT	IL1B secr inh	ELG1 DNA repair
CCc1ccc(S(=O)(=O)O)cc1	-10%	-1%	-16%	-7%	x	x
Cc1ccccc1Cn1c(=O)n(CC2CCC(C(=O)NCCc3ccccc3)CC2)c(=O)c2ccccc21 (stereo not drawn)	18%	u	29µM*	21µM*	30	5%
Nc1c(-c2nc(-c3ccccc3)cs2)c2ccccn2c1C(=O)c1ccc2c(c1)OCO2	x	x	6.5µM*	18µM*	x	x
CC(=O)/C=C/c1ccc2c(c1)S(=O)(=O)N(C1CCCC1)[C@H]2CC(C)=O	x	x	7.1µM*	16µM*	x	x
O=C(Nc1ccc(OC(F)(F)F)cc1)c1ccccc1-n1cnnn1	x	x	7%	3%	-29	6%
O=C(O)c1cc(O)c2c(c1)C(=O)c1cc(O)cc(O)c1C2=O	u	6.3µM*!	15µM*!	13µM*!	-24	1%
CCOC(=O)[C@]12CCCC=C1N(Cc1ccccc1)C(=O)[C@H](CC(=O)N1CCN(C(=O)c3ccco3)CC1)C2	x	x	-17%	u	2	x
O=S(=O)(NCCc1ccccc1)c1cnc(Cl)c(Br)c1	x	x	-13%	-12%	-90*	0%
Nc1ccc2c(c1)[nH]c(=O)c1cc(N)ccc12	x	x	u	-27%	-5	x
C=C1C=C(Br)C2(OCCCO2)[C@H]2OC12 (stereo partly drawn)	-3%[10 µM]	-1%[10 µM]	x	x	x	x
O=C1c2ccccc2[C@@H]2C[C@H]3O[C@H]3CCN12	x	x	-1%	5%	42	17%
Cc1nc(-c2cccc(NC(=O)Nc3ccc([N+](=O)[O-])cc3)c2)no1	x	x	4.6µM*	5.2µM*	x	x
Cc1cccc(NC(=O)N2CCC(C(=O)c3ccc(F)cc3)CC2)c1	-12%	18%	u	u	-14	-20%
COc1cccc(-c2nn(-c3ccccc3)cc2CO)c1	-6%	-17%	-15%	-2%	u	x
COCCNC(=S)N/N=C(\C)CCc1ccc2c(c1)OCO2	10µM*	4.5µM*	-26%	-30%	24	2%
Clc1cccc(-n2ncc3c(N4CCC(Cc5ccccc5)CC4)ncnc32)c1	x	x	-3%	-15%	x	x
COc1ccccc1-c1noc2c1C(=O)N(Cc1cn(-c3ccc(Cl)cc3)nn1)CC2	x	x	23µM*	u	0	x
Cc1cc(-n2nc3ccc(Cl)cc3n2)c(O)c(C(C)(C)C)c1	-4%	4%	4%	0%	x	x
CCOCCCNC(=O)CN1C(=O)COc2ccc(S(=O)(=O)N3CCOCC3)cc21	-6%	-2%	28%	2%	-12	6%

Source: PubChem (National Center for Advancing Translational Sciences (NCATS))
